# Calls of active or inactive are those of the source. Entries that show only a call come without a potency. Calls come from the whole dose curve; as a rule, active = well fitted activation curve with a large enough effect; inconclusive = small, poorly fitted or top-dose-only effect; inactive = no such curve, though single readings can be large or run the other way.
# Molecular target: Cytochrome P450 3A4 (Homo sapiens) (UniProt P08684)
# Experiment: qHTS Assay for Activators of Cytochrome P450 3A4 (AID 885); note: nearly all actives have a fitted effect of over 65% in size
# Details: recombinant CYP3A4, Luciferin-PPXE luminescence, 60 min; series mostly up to 57.1 µM
# Outline: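 Human CYP3A4 dealkylates Luciferin-PPXE to luciferin, which luciferase detection converts to light. Substrate was at its KM (25uM), buffer 200mM KPO4, reaction 60 min at RT.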
# Sequence of Cytochrome P450 3A4 (Homo sapiens) (P08684 whole entry, looked up): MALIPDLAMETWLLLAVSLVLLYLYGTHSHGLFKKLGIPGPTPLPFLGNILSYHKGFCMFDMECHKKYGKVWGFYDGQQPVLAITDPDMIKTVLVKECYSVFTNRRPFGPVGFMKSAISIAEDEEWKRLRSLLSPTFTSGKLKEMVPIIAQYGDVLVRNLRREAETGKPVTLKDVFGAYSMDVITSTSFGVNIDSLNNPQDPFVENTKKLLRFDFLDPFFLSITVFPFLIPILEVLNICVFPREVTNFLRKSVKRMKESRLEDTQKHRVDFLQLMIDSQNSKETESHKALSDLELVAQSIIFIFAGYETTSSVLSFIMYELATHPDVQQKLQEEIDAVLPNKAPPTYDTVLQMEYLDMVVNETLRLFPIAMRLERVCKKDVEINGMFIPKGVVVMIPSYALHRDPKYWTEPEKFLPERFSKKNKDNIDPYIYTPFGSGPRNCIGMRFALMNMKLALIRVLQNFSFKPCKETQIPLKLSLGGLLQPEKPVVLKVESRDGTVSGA
row,Structure (SMILES),Potency
1,CCN1CCCC1Cn1c(-c2ccccc2)nc2c(NC3CCCCC3)nc(C)nc21 (stereo unspecified),inactive
2,CCCn1c(C)nc2c(N3CCCN(Cc4ccccc4)CC3)nc(C)nc21,inactive
3,CCCn1c(-c2ccc(F)cc2)nc2c(NCCN3CCSCC3)nc(C)nc21,inactive
4,CCCn1c(-c2ccc(F)cc2)nc2c(NC3CCN(Cc4ccccc4)C3)nc(C)nc21 (stereo unspecified),inactive
5,CCN(CC)CCCC(C)n1c(-c2ccccc2)nc2c(N(CCOC)CCOC)nc(C)nc21 (stereo unspecified),inactive
6,COCCN(CCOC)c1nc(C)nc2c1nc(-c1ccccc1)n2CCCN1CCCCC1C (stereo unspecified),inactive
7,CCN1CCCC1Cn1c(-c2ccccc2)nc2c(NCCOC)nc(C)nc21 (stereo unspecified),inactive
8,CCCn1c(-c2ccc(F)cc2)nc2c(NCCN3CCOCC3)nc(C)nc21,inactive
9,Cc1nc(NC2CCCCC2)c2nc(-c3ccccc3)n(CCN3CCCCC3)c2n1,inactive
10,COCCN(CCOC)c1nc(C)nc2c1nc(-c1ccccc1)n2CCN1CCOCC1,inactive
11,Cc1nc(NCc2ccccc2)c2nc(-c3ccccc3)n(C(C)CN(C)C)c2n1 (stereo unspecified),inactive
12,CCN(CC)CCn1c(-c2ccccc2)nc2c(NCc3ccccc3)nc(C)nc21,inactive
13,CCCn1c(-c2ccc(F)cc2)nc2c(N3CCCN(Cc4ccccc4)CC3)nc(C)nc21,inactive
14,Cc1nc(NCc2ccccc2)c2nc(-c3ccccc3)n(CCN3CCCC3)c2n1,inactive
15,CCCn1c(-c2ccc(F)cc2)nc2c(NCC(C)(C)CN(C)C)nc(C)nc21,inactive
16,CCN(CC)CCCCn1c(-c2ccccc2)nc2c(N(CCOC)CCOC)nc(C)nc21,inactive
